In ChEMBL document CHEMBL3433997, “St. Jude Leishmania screening dataset” (2016) one finds inhibition data, which are given here for 35 molecules.

Holding throughout (assay type): functional
Test [1] has as its target Solute carrier family 2, facilitated glucose transporter member 1 (Homo sapiens) (UniProt P11166). Nature of the test: ST_JUDE_LEISH: Cytotoxicity at 2uM final concentration against transgenic Leishmania Mexicana promastigotes LmGLUT1 that are glucose transport deficient and complemented with the human glucose transporter GLUT1. Activity is measured by DNA content using SYBR green in vitro.

Test [2] addresses Hexose transporter 1 (Plasmodium falciparum) (UniProt O97467). The test can be described thus: ST_JUDE_LEISH: Cytotoxicity at 2uM final concentration against transgenic Leishmania Mexicana promastigotes LmPfHT that are glucose transport deficient and complemented with the Plasmodium falciparum hexose transporter. Activity is measured by DNA content using SYBR green in vitro.
Test [3] concerns the target Glucose transporter (Leishmania mexicana) (UniProt O61059). The test can be described thus: ST_JUDE_LEISH: Cytotoxicity at 2uM final concentration against transgenic Leishmania Mexicana promastigotes LmGT2 that are glucose transport deficient and complemented with the L. Mexicana glucose transporter 2. Activity is measured by DNA content using SYBR green in vitro.

Sequence of Solute carrier family 2, facilitated glucose transporter member 1 (Homo sapiens) (P11166 whole entry): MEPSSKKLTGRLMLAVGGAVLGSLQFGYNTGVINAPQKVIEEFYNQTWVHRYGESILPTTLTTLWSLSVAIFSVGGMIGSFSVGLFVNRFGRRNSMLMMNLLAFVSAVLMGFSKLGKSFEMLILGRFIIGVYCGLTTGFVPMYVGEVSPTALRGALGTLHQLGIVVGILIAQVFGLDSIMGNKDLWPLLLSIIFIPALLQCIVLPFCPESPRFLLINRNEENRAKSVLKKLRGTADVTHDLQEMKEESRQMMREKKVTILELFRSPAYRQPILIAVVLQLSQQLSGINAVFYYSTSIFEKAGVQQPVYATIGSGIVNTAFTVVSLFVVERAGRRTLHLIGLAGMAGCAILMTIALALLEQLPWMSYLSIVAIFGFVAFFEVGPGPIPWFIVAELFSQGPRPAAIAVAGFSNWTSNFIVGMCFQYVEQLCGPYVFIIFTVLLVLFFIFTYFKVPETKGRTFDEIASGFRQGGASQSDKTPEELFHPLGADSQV

Take `COc1ccc2nccc([C@@H](O)CN3CCC(NCCOc4ccccc4C(F)(F)F)CC3)c2c1`: the inhibition in test [1] was 0.68%; in test [2], 2.17%; in test [3], 2.28%.
For `COc1c(C2CCN(CCCCNC(=O)c3ccc(-c4ccc(Cl)cc4)cn3)CC2)ccc2c1CCCC2` the same measures were -1.51%, -0.19% and -2.15%.
As for `O=c1cc(NCCCNCc2cccc(OC(F)(F)F)c2)[nH]c2ccccc12`, the inhibition is 2.97% in test [1], -3.41% in test [2] and 4.57% in test [3].
The corresponding values for `Cc1cc2nc(-c3ccc(OCC(=O)NCc4cccc(C(F)(F)F)c4)cc3)[nH]c2cc1C` are -2.75%, -1.2% and -1.65%.
In the case of `COc1ccccc1CCNC(=O)c1cnc(N2CCN(c3ccncc3)CC2)c(Cl)c1`, the figures for the inhibition in test [1], in test [2] and in test [3] were 74.5%, 83.8% and 82.9%, respectively.
`NC(=O)c1c(Cl)nc2ccccc2c1Cl`: the inhibition came out at 4.35% in test [1], 4.69% in test [2] and 4.04% in test [3].
As for `O=C(c1cc(-c2cccs2)n[nH]1)N1CCN(S(=O)(=O)c2ccc(Cl)cc2)CC1`, the inhibition in test [1] is 2.31%; in test [2] it was 2.77%; in test [3] it was 1.76%.
As to `NCCCOc1cnc(-c2ccccc2)c2nc(-c3nonc3N)n(CCc3ccccc3)c12`, the inhibition in test [1] worked out at 4.6%; in test [2], 2%; in test [3], 1.33%.
For the molecule `CC(C(=O)N1CCCC1)N1CCN(C(c2ccccc2)c2ccccc2)CC1` (stereo not given), the inhibition in test [1] amounted to 2%; in test [2] it was 2.36%; in test [3] it was 2.74%.
As for `CC1(C)NC(N)=NC(=N)N1OCc1nc(N)nc(Nc2ccccc2)n1`, the inhibition in test [1] turned out to be 5.43%; in test [2], 5.4%; in test [3] it was 5.9%.
In the case of `COc1ccc(S(=O)(=O)NC2CCN(c3cc(C)nc(Nc4cccc(C#N)c4)n3)CC2)cc1`, the values for the inhibition in test [1], in test [2] and in test [3] were 4.31%, 1.33% and 0.61%, respectively.
For `Cc1cc(=NN=Cc2ccc(Cl)cc2)c2cc(C(F)(F)F)ccc2[nH]1` the same measures were 1.05%, -4.87% and 5.23%.
`CCCCN(CCCC)CCCN(CCCN(CCCC)CCCC)c1cc(C)nc(Nc2ccc(Br)cc2)n1`: the values for the inhibition in test [1], in test [2] and in test [3] were -1.21%, -0.35% and -1.15%, respectively.
With `COc1ccc2nccc([C@@H](O)CN3CCC(NCCOc4cc(C(F)(F)F)ccc4F)CC3)c2c1`, the inhibition in test [1] came out at 21.5%; in test [2], 33.3%; in test [3] it was 14.4%.
For `COc1cc(Nc2ccnc3cc(-c4ccccn4)ccc23)cc(OC)c1OC`, the inhibition in test [1] is 5.56%; in test [2], 8.67%; in test [3] it was 5.6%.
For `N=c1n(Cc2ccc(Cl)cc2)c2ccccc2n1CC(O)c1ccc(Cl)c(Cl)c1` (stereo not given), the inhibition in test [1] was 0.04%; in test [2], 1.87%; in test [3] it was -1.55%.
As for `Cc1sc(NC(=O)c2ccc([N+](=O)[O-])cc2Cl)c(C(N)=O)c1C`, the inhibition came to 2.24% in test [1], 2.08% in test [2] and 2.74% in test [3].
As for `Cc1cc2nc(-c3ccc(C(=O)NC4CCN(Cc5ccccc5)CC4)s3)[nH]c2cc1C`, the inhibition in test [1] came out at 2.92%; in test [2], 2.77%; in test [3] it was 2.98%.
For the molecule `COc1ccc(Cl)cc1NC(=O)Nc1ccnc2ccccc12`, the inhibition in test [1] is 14.6%; in test [2] it was 13.4%; in test [3], 6.32%.
As to `COc1cc(C(=O)NC2CC(C)(C)NC(C)(C)C2)ccc1-c1cc2cc(Cl)c(Cl)cc2[nH]1`, the values for the inhibition in test [1], in test [2] and in test [3] were 1.69%, -0.26% and 2.02%, respectively.
Take `CC(Cc1ccc(OCCN2CCN(c3cccc(Cl)c3)CC2)cc1)NCC(O)c1cccc(Cl)c1` (stereo not given): the inhibition was 0.3% in test [1], 0% in test [2] and 1.82% in test [3].
Consider `COC(=O)c1cccc(OCCNC2CCN(C[C@H](O)c3ccnc4ccc(OC)cc34)CC2)c1`, for which the inhibition in test [1] is 0.73%; in test [2] it was -0.34%; in test [3] it was 0.25%.
In the case of `CC(C)(C)c1nn(-c2ccccc2)c2[nH]c(=O)c(CNCc3ccccc3)cc12`, the values for the inhibition in test [1], in test [2] and in test [3] were 2.76%, 2.02% and 3.75%, respectively.
Turning to `CC(C)N1CCN(C(CN2CCN(CCCOc3ccc4ccccc4c3)CC2)c2ccc(F)cc2)CC1` (stereo not given), the inhibition in test [1] is 1.8%; in test [2], 1.79%; in test [3], -0.76%.
For `CN1CCN(CC(O)CNC(=O)Nc2ccc(Br)cc2)CC1` (stereo not given) the same measures were 3.01%, 3.45% and -0.7%.
With `CCN(CC)CCN(Cc1ccc(-c2ccc(C(F)(F)F)cc2)cc1)C(=O)Cn1c(CCc2ccc(F)c(C#N)c2)nc(=O)c2ccccc21`, the values for the inhibition in test [1], in test [2] and in test [3] were 6.73%, 7.67% and 8.84%, respectively.
In the case of `O=C(Nc1ccc2c(c1)CN(Cc1ccc(N3CCCC3)o1)CCC2)c1cncs1`, the results for the inhibition in test [1], in test [2] and in test [3] were 1.6%, 1.62% and -0.45%, respectively.
As for `CCCCCn1c(Sc2ccc(C#N)c([N+](=O)[O-])c2)nnc1-c1ccc(OC)cc1`, the inhibition in test [1] worked out at 9.26%; in test [2], 6%; in test [3], 4.8%.
For `NC1CCCN(Cc2ccc(-c3ccc(-c4nc5ccccc5[nH]4)s3)cc2)C1` (stereo not given), the inhibition came to 8.95% in test [1], 5.92% in test [2] and 9.09% in test [3].
On to `Cc1ccc2[nH]c(C)cc(=NN=CC=Cc3ccccc3)c2c1`, for which the inhibition in test [1] was -0.92%; in test [2], 1.15%; in test [3], -6.67%.
On to `Cc1ccc(CN2CCCN(Cc3ccc(C(=O)Nc4ccc(Cl)cc4)cc3)CC2)s1`, for which the inhibition in test [1] was found to be 2.49%; in test [2], 2.74%; in test [3] it was 0.05%.
On to `CC(C)C[C@H](NC(=O)c1ccc(OCCN2CCOCC2)cc1)C(=O)N[C@H](/C=N/N1CC(=O)NC1=O)CCc1ccccc1`, for which the inhibition was 3.3% in test [1], 4.15% in test [2] and 2.88% in test [3].
For the molecule `Cc1ccc(C)c(NC(=O)NCCNc2ccnc(Nc3ccc(F)cc3)n2)c1`, the inhibition worked out at 17% in test [1], 13.1% in test [2] and 6.47% in test [3].
For `COc1cccc(C(=O)NC(C=Cc2ccccc2)c2cc(Cl)c3cccnc3c2O)c1` (stereo not given) the same measures were 2.89%, 2.04% and 2%.
For `N=c1ccn(CC(=NO)c2ccc(Cl)c(Cl)c2)cc1` the same measures were 0.09%, 2.8% and 0.32%.

One may read the inhibition as the change of the read-out against control, counted positive when it falls.
